Sa ugtP lethal: growth inhibition of ugtP-null S. aureus, primary screen, RN4220 ugtP deletion, OD600; 16 h; growth inhibition, % (concentration not given with the values); hit rate 0.54% among 330,000; AID 1259309, 2017; in the data active = growth inhibition above about 68%
BJeLR viability: MLPCN primary cell-based screen for lethality selective to Ras in HRASV12 cells; inhibition, % (test concentration not listed); hit rate 0.17% among 300,000; BJeLR (HRASV12) viability, CellTiter-Glo ATP luminescence, 48 h; in the data active = inhibition above about 50%
PrPC surface inh: inhibitors of human cell surface prion protein PrPC, primary screen, cell-based, TR-FRET. Major prion protein (Homo sapiens), P04156. inhibition, % at 13.8 µM. hit rate 0.43% among 370,000. TR-FRET read-out; in the data active = inhibition above about 24%
Sa RN4220 lethal: growth inhibition of S. aureus RN4220, primary screen, OD600; 16 h; inhibition, % (test concentration not listed); hit rate 0.33% among 330,000; AID 1259311, 2017; in the data active = inhibition above about 85%
DUSP3 inh: VHR1 phosphatase inhibitors, primary screen, biochemical, absorbance, uHTS; AID 1654, 2009; inhibition, % at 13.3 µM; Dual specificity protein phosphatase 3 (Homo sapiens), P51452; hit rate 0.52% among 290,000; recombinant VHR phosphatase, pNPP absorbance; in the data active = inhibition above about 50%
Target sequence (P51452 whole entry, looked up): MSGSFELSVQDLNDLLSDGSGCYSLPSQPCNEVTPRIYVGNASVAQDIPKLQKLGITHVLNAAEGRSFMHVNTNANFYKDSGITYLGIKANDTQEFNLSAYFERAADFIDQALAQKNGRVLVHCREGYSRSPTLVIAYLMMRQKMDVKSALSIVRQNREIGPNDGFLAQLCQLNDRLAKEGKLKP
SARS 3CLpro inh: SARS-CoV 3CLpro protease inhibitors, primary screen, biochemical, quenched FRET. inhibition, % at 6 µM. hit rate 0.14% among 290,000. AID 1706, 2009. recombinant SARS-CoV 3CLpro, quenched FRET peptide cleavage. Replicase polyprotein 1ab (Severe acute respiratory syndrome coronavirus), P0C6X7; in the data active = inhibition above about 12%
Hits are given with their value; . = inactive; / = not tested or not shown. Hits are enriched below; roughly 1.4% of the tested compounds scored in any of these assays.

SMILES	Sa ugtP lethal	BJeLR viability	PrPC surface inh	Sa RN4220 lethal	DUSP3 inh	SARS 3CLpro inh
COc1cc2c(c(OC)c1OC)-c1ccc(O)c(=O)cc1C(NC(C)=O)CC2 (centres undefined)	.	56.9	.	.	.	.
CCC(C)(C)NC(=O)C(c1cccn1C)N(C(=O)Cn1nnc2ccccc21)c1ccc(F)cc1 (centres undefined)	.	.	.	.	.	.
COc1c(N2CCN(C(=S)Nc3ccc(F)cc3)C(C)C2)c(F)cc2c(=O)c(C(=O)O)cn(C3CC3)c12 (centres undefined)	99	.	.	100	.	.
CCOC(=O)C(Cc1nc(OCc2ccccc2)cc(OCc2ccccc2)n1)=NO	87	/	.	.	/	/
CCN(C[C@H]1N[C@@](Cc2ccccc2)(C(=O)OC)[C@H]2C(=O)N(Cc3ccccc3)C(=O)[C@@H]12)C(=O)Nc1ccc(C(F)(F)F)cc1	100	/	.	100	/	/
COc1ccc(N2CCN(C(=O)c3ccc(CS(=O)Cc4ccc(C)cc4)o3)CC2)cc1 (centres undefined)	95.5	.	.	.	.	.
O=C(NCCCN1CCCCC1)c1ccc(CS(=O)c2ccc(F)cc2)o1 (centres undefined)	.	.	.	.	52.5	.
C[C@H]1O[C@@H](O[C@H]2[C@@H](O)C[C@H](O[C@H]3[C@@H](O)C[C@H](O[C@H]4CC[C@@]5(C)[C@H](CC[C@@H]6[C@@H]5C[C@@H](O)[C@]5(C)[C@@H](C7=CC(=O)OC7)CC[C@]65O)C4)O[C@@H]3C)O[C@@H]2C)C[C@H](O)[C@@H]1O	/	102.0	.	/	.	.
Cc1ccc2c(c1)N(CC(=O)NCCCN1CCCCC1C)C(=O)c1cccnc1O2 (centres undefined)	.	.	.	.	.	.
CC1=Nc2ccccc2/C1=C/c1sc(=N)n(-c2nccs2)c1O	98	.	/	97	.	.
COc1ccc(CCNC(=O)c2c(O)c3ccccc3[nH]c2=O)cc1	.	.	.	.	58.2	.
CCN1C(=O)C2C(c3ccc(-c4ccc(F)cc4)cc3)N[C@@](Cc3ccccc3)(C(=O)OC)C2C1=O (some centres undefined)	.	/	/	.	/	/
Cc1ccc(NCc2nnc(SCC(N)=O)n2CC2CCCO2)c(C)c1 (centres undefined)	.	.	.	.	52.9	.
O=C(Nc1cccc(F)c1)c1c(O)c2ccccc2[nH]c1=O	.	.	.	.	50	.
O=C(Nc1nnc(-c2ccc3c(c2)CCCC3)o1)C1COc2ccccc2O1 (centres undefined)	.	.	.	.	50.3	.
COc1cc(NC(=O)c2cc3ccccc3cc2O)c(OC)cc1Cl	.	.	.	.	.	.
CCOC(=O)C1C2COc3ccc(C)cc3C2N2C(=O)CN(Cc3ccc(C)cc3)C(=O)[C@@]12C (some centres undefined)	.	/	/	.	/	/
O=C1CCC=CCC(CC(=O)N(CCO)Cc2ccccc2)C(=O)NC(Cc2c[nH]c3ccccc23)CO1 (centres undefined)	.	/	/	.	/	/
Oc1cccc2ccc(/C=C/c3ccccc3Br)nc12	91.9	.	.	89.9	.	.
O=C(CSc1nc2ccccc2[nH]1)Nc1nc(-c2cccc(Br)c2)cs1	99	.	.	99	.	.
CC(C)CCC(O)[C@](C)(O)C1CC[C@@]2(O)C3=CC(=O)C4CC(O)C(O)C[C@]4(C)C3CC[C@]12C (some centres undefined)	.	/	/	.	/	/
CCOC(=O)C1C2COc3ccc(Br)cc3C2N2C(=O)CN(Cc3ccc(F)cc3)C(=O)[C@@]12C (some centres undefined)	.	/	/	.	/	/
Cc1cc2c(cc1C)C(c1cc(Br)ccc1F)CC(=O)N2 (centres undefined)	.	.	.	.	.	.
Cc1ccc(CON=CC2=C(Cl)c3ccccc3CC2)cc1	95	/	/	.	/	/
NC1=NCC(c2ccccc2)N1CCc1cccc(F)c1 (centres undefined)	.	/	/	.	/	/
SMILES	Sa ugtP lethal	BJeLR viability	PrPC surface inh	Sa RN4220 lethal	DUSP3 inh	SARS 3CLpro inh
O=C(CC(c1ccccc1)c1ccccc1)Nc1ccc(Cl)cn1	/	.	29	/	.	.
CCCCCc1ccc(OCCCC[n+]2ccccc2)c(CCCCC)c1	.	.	/	100.8	.	.
O=C(NN=Cc1ccc(-c2cccc(C(F)(F)F)c2)o1)c1ccccc1Br	90	/	/	.	/	/
COC(=O)c1ccc(S(=O)(=O)c2ccc([N+](=O)[O-])cc2)cc1	/	.	.	/	.	.
CCc1c(C)c(C#N)c2[nH]c3ccccc3n2c1=S	92	.	.	93	.	.
Clc1ccccc1Nc1nnc(-c2ccncc2)s1	.	85	.	.	.	.
COC(=O)C=CC(=O)NCc1ccco1	.	/	/	.	/	/
N#CC1=C(N)SC(N)=C(C#N)C1c1c(Cl)cccc1Cl	.	.	41	.	.	.
O=C(COc1ccc(Cl)cc1)Nc1nnc(-c2ccc3c(c2)CCCC3)o1	95.9	.	.	99.6	.	.
Cc1ccc2[nH]c3c(N4CCN(Cc5ccc6c(c5)OCO6)CC4)ncnc3c2c1	.	/	.	.	.	.
Cc1nnsc1S(=O)c1ccc(Cl)c(Cl)c1 (centres undefined)	.	.	.	.	.	.
CCC(/C=C1\Sc2ccc(OC)cc2N1CCO)=C\c1sc2ccc(OC)cc2[n+]1CCO	96	/	.	99	.	.
Cc1ccc(C(=O)N2C3CN(C)C(=O)[C@@]2(C)C2C(=O)N(Cc4ccccc4)C(=O)C32)cc1 (some centres undefined)	.	/	/	.	/	/
Cc1ccc(-c2cn(CC3CCC(C4CCC(Cn5cc(-c6ccc(C)cc6)nn5)O4)O3)nn2)cc1 (centres undefined)	.	/	/	.	/	/
Cc1ccc(Cl)cc1N1CCN(C(=O)c2ccc3c(c2)CCN3S(C)(=O)=O)CC1	/	.	.	/	57	.
CC(=O)OCC1=C(C(=O)O)N2C(=O)C(NC(=O)c3ccc(COc4cccc(Cl)c4Cl)o3)C2SC1 (centres undefined)	100	.	.	100	.	.
Cc1sc2ncnc(N3CCC(C(=O)NNC(=O)COc4ccccc4Cl)CC3)c2c1C	.	.	.	.	/	/
COc1ccc(N/C=C2\CCc3ccccc3C2=O)cc1	.	.	.	.	.	34
[O-]c1ccccc1-[n+]1c(-c2ccccc2)cc(-c2ccccc2)cc1-c1ccccc1	100	63	.	101	/	/
CCOC(=O)C1C2COc3ccccc3C2N2C(=O)CNC(=O)[C@@]12C (some centres undefined)	.	/	/	.	/	/
O=C(C1CC=CC2CCN(C3CC3)C(=O)C21)N1CCN(c2ccccc2)CC1 (centres undefined)	.	/	/	.	/	/
O=C(N/N=C/c1ccc(F)cc1)c1sccc1OCc1ccc(F)cc1	/	.	.	/	.	.
NC(=O)c1cc[n+](CC2=C(C(=O)O)N3C(=O)[C@@H](NC(=O)C(c4ccccc4)S(=O)(=O)[O-])[C@H]3SC2)cc1 (some centres undefined)	/	.	/	/	.	.
O=C(O)CCC(=O)N1N=C(c2ccccc2)CC1c1ccc(Br)cc1 (centres undefined)	.	.	.	.	.	.
CS(=O)(=O)N1CCc2cc(C(=O)N3CCN(c4cccc(Cl)c4)CC3)ccc21	.	.	.	.	.	.
O=[N+]([O-])c1cccc(C=NN=Cc2ccccc2)c1	.	/	/	.	/	/
